Screens as filed in PubChem.
Sampled rows, rich in hits. Any-hit rate of the full collection: about 4.2%.
esBAF inh: SWI/SNF esBAF complex inhibition. reporter increase, % at 12.5 µM. AID 602393. mouse ES cells, Bmi1-luciferase knock-in reporter, 24 h; 100% = twice the neutral-well signal. 2% of 350,000 active; in the data active = activation above about 40%;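 also: a rise in the Bmi1 reporter signal indicates esBAF inhibition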
ssDAF-12 act: activators of S. stercoralis DAF-12 nuclear receptor; activation, % at 6.8 µM; 1% of 370,000 active; HEK293 ssDAF-12/GRIP1 lit1-tk-luc reporter, luminescence; % of 3 µM dafachronic acid response; AID 652126;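 active = activation above the mean over all tested compounds plus 3 SD, cut at about 0.9% in these data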
Wnt act: activators of Wnt/beta-catenin signaling. 1.2% of 300,000 active. AID 743398. activation, % at 9.35 µM. Wnt/beta-catenin reporter cell assay, activator, plate reader; in the data active = activation above about 30%, passing the limit was not always enough
hgDAF12 agonist: activates the H. glycines DAF-12 receptor ligand-binding domain. HEK293 GAL4-hgDAF12 UAS-luciferase reporter, agonist luminescence; normalized to butyrate control. activation, % at 6.8 µM. 1.8% of 370,000 active. AID 687014;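 active = activation above a cutoff set at the mean of all screened compounds plus 3 SD, cut at about 10% in these data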
hcDAF12 agonist: H. contortus DAF-12 activation, primary screen; HEK293 hcDAF-12 lit1-tk-luc reporter, luminescence; 0% DMSO, 100% Δ7-dafachronic acid; activation, % at 6.8 µM; 1.4% of 370,000 active; AID 652067;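 active = activation above the mean of all tested compounds plus 3 SD, cut at about 5.5% in these data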
DAX1 StAR inh: DAX1 (NR0B1) inhibition, primary screen; HEK293T StAR-luciferase reporter, SF-1/DAX-1 repression relief; inhibition, % at 6.8 µM; 1.1% of 370,000 active;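 active = inhibition above the mean over all tested compounds plus 3 SD, cut at about 3.6% in these data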;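 also: higher inhibition means more luminescence from relief of DAX-1 repression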
Large screens that a line does not name were inactive.

O=C(CC1CC2CCC1C2)Nc1nc(-c2ccccn2)cs1 (stereo unspecified)	hcDAF12 agonist 6.3 (no result: esBAF inh)
Cc1ccc(C)c(NC(=O)COC(=O)c2nc(Cl)ccc2Cl)c1	none
COc1ccc(COc2ccc3c(C)cc(=O)oc3c2)cc1	hgDAF12 agonist 12
CC=Cc1ccc2n(c1=O)C[C@@H]1[C@@H](CO)[C@H](C(=O)Nc3nccs3)N(C(=O)CC)[C@H]21 (mixture of isomers)	none (no result: ssDAF-12 act, Wnt act, hgDAF12 agonist, hcDAF12 agonist, DAX1 StAR inh)
COc1cccc(NC(=O)CN(C)C(=O)c2ccc3c(c2)CC(c2ccccc2)OC3=O)c1 (stereo unspecified)	Wnt act 48
COc1ccc(/C=N/NC(=O)c2ccccc2OC)cc1COc1ccc(C)cc1	hcDAF12 agonist 5.6 (no result: esBAF inh)
O=C(Nc1cccc2ccccc12)c1ccc([N+](=O)[O-])cc1	none
O=C(c1ccccc1)C1C(=O)c2ccccc2C1=O	none (no result: esBAF inh)
COc1cccc(/C=N/Nc2snc(SC)c2C#N)c1	none (no result: esBAF inh, Wnt act)
Cc1ccc(S(=O)(=O)N(C)CC(=O)N2CCCCCCC2)cc1	none
CC(=O)Nc1cccc(N(C)C)c1	none
N#Cc1ccccc1NC(=O)c1cc(=O)c2ccccc2o1	hgDAF12 agonist 11 (no result: esBAF inh)
CC(C)NC(=O)c1ccc(-c2ccc(Cl)c(C(F)(F)F)c2)o1	none (no result: esBAF inh, Wnt act)
CCSc1nsc(NC(=O)Nc2ccccc2Cl)n1	esBAF inh 41, hgDAF12 agonist 11
CCc1ccc(C(=O)COC(=O)c2cccs2)cc1	Wnt act 62
CCc1noc(C)c1C(=O)NNC(=O)COc1ccccc1C	Wnt act 34
O=c1/c(=C\c2ccc(F)cc2)sc2n1CCCN=2	Wnt act 53 (no result: esBAF inh)
COc1ccc(S(=O)(=O)N(C)C[C@@H]2Oc3ccc(NS(=O)(=O)c4cccs4)cc3CC(=O)N([C@H](C)CO)C[C@@H]2C)cc1	none (no result: ssDAF-12 act, Wnt act, hgDAF12 agonist, hcDAF12 agonist, DAX1 StAR inh)
C[C@@H]1CN([C@@H](C)CO)C(=O)c2cc(NC(=O)C3CCCCC3)ccc2O[C@@H](C)CCCCO[C@H]1CN(C)Cc1ccccc1	none (no result: ssDAF-12 act, Wnt act, hgDAF12 agonist, hcDAF12 agonist, DAX1 StAR inh)
O=C(O)CCCC(=O)Nc1nc2n(n1)C(c1ccc(F)cc1)CC(c1ccc(Cl)cc1)N2 (stereo unspecified)	ssDAF-12 act 1.8 (no result: Wnt act)
COc1ccc(CN(C)C[C@@H]2Oc3ccc(NC(=O)NC4CCCCC4)cc3CC(=O)N([C@H](C)CO)C[C@@H]2C)cc1	none (no result: ssDAF-12 act, Wnt act, hgDAF12 agonist, hcDAF12 agonist, DAX1 StAR inh)
O=C(N[C@@H](Cc1ccccc1)C(=O)NC1CCCCCC1)c1ccco1	esBAF inh 45 (no result: Wnt act)
COc1ccc(NC(=O)Nc2ccc3c(c2)C(=O)N([C@H](C)CO)C[C@@H](C)[C@@H](CN(C)Cc2ccc4c(c2)OCO4)OCCCC[C@@H](C)O3)cc1	none (no result: ssDAF-12 act, Wnt act, hgDAF12 agonist, hcDAF12 agonist, DAX1 StAR inh)
CSc1nc2ccc(S(=O)(=O)N3CCOCC3)cc2s1	hcDAF12 agonist 5.8
COc1cc(NC(=O)c2cc(CC(C)C)on2)c(OC)cc1Cl	none
Cc1noc(C)c1NC(=O)N(C)C[C@H]1Oc2c(NS(=O)(=O)c3cn(C)cn3)cccc2C(=O)N([C@@H](C)CO)C[C@@H]1C	none (no result: ssDAF-12 act, Wnt act, hgDAF12 agonist, hcDAF12 agonist, DAX1 StAR inh)
C/C=C/c1ccc2c(c1)O[C@@H](CN(C)Cc1ccccn1)[C@@H](C)CN([C@H](C)CO)S2(=O)=O	none (no result: ssDAF-12 act, Wnt act, hgDAF12 agonist, hcDAF12 agonist, DAX1 StAR inh)
CCN(C(=O)CSc1ccc2ccccc2n1)C1CCS(=O)(=O)C1 (stereo unspecified)	none (no result: esBAF inh)
O=C1C(=O)N(c2ccccc2)C(c2ccccc2[N+](=O)[O-])/C1=C(\O)c1ccccc1 (stereo unspecified)	ssDAF-12 act 1.6
O=[N+]([O-])c1ccc2oc(/C=C/c3ccc(O)cc3)nc2c1	esBAF inh 42
O=C(CSc1nc2ccccc2s1)Nc1ccc(N2CCOCC2)c(Cl)c1	none (no result: esBAF inh, Wnt act)
CO[C@H]1CN(C)C(=O)c2cc(NC(=O)Nc3ccc4c(c3)OCO4)ccc2OC[C@@H](C)NC[C@H]1C	esBAF inh 51 (no result: ssDAF-12 act, Wnt act, hgDAF12 agonist, hcDAF12 agonist, DAX1 StAR inh)
COc1ccc(-c2cn(CC[C@H]3CC[C@H](NC(=O)CCN4CCCCC4)[C@H](CO)O3)nn2)cc1	none (no result: ssDAF-12 act, Wnt act, hgDAF12 agonist, hcDAF12 agonist, DAX1 StAR inh)
CCOc1ccc(CCN2C(=S)N([C@@H](CC(C)C)CN3CCCC3CN3C(=S)NC[C@@H]3CC(C)C)C[C@@H]2CC(C)C)cc1 (stereo partly specified)	DAX1 StAR inh 4.4
Cc1noc(C)c1NC(=O)N(C)C[C@@H]1OCCCC[C@H](C)Oc2ccc(NC(=O)Cc3ccccc3)cc2C(=O)N([C@@H](C)CO)C[C@@H]1C	none (no result: ssDAF-12 act, Wnt act, hgDAF12 agonist, hcDAF12 agonist, DAX1 StAR inh)
O=C(N/N=C/C(Br)=C/c1ccccc1)c1cnccn1	esBAF inh 49.7, Wnt act 32.6
